The list is not random: actives were taken first. Their share in the collection is about 2%.
Abeta yeast res = A-beta toxicity reversal in yeast | Potency, µM (series often up to 46.1 µM), actives largely listed as activators | AID 1347071 | 410,000 tested, 0.063% active | yeast expressing A-beta42, growth rescue, OD600, 48 h; response scale: 0% DMSO, 100% iron-clioquinol control; also: nearly all actives have a fitted effect of over 55% in size
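Growth rescue measured by 600 nm absorbance after 48 h yeast culture at 30 C with compound. Values normalized between DMSO and an equimolar ferric chloride plus clioquinol control.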
Glioma ERSR ind = induces the endoplasmic reticulum stress response in human glioma cells. U87-MG GRP78 promoter luciferase reporter, 16 h. 420,000 tested, 0.02% active. Potency, µM, for the others: at the top dose activation, most hits filed as activators; also: series mostly up to about 76 µM; % of control where 0% means no effect; nearly all actives have a fitted effect of over 35% in size
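ERSR induction read as luciferase luminescence (Bright-Glo, 10 min at room temperature) in stably transfected human U87-MG glioma cells exposed to compounds for 16 h, using GRP78 as sensor.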
FUS suppressor = suppressors of FUS proteinopathy in yeast; Potency, µM (titrated, usually from 76.6 µM), actives largely listed as activators; 390,000 tested, 0.24% active; S. cerevisiae FUS-expressing, growth rescue, OD600, 24 h;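 also: plate controls were DMSO vehicle for no effect and reference control for full effect; nearly all actives have a fitted effect of over 55% in size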
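Restored growth of FUS-toxic S. cerevisiae, read as 600 nm absorbance after 24 h at 30C in galactose medium (starting OD 0.005). Controls CP55940 and DMSO.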
aSyn rescue = inhibitors of alpha-synuclein toxicity in yeast; Yeast expressing alpha-synuclein, growth rescue, BacTiter-Glo, 24 h; Potency, µM (doses to about 46.1 µM), without a hit: at the highest dose growth rescue (activation), usual class: activators; 370,000 tested, 0.14% active; AID 652106; also: % of control where 0% means no effect; nearly all actives have a fitted effect of over 65% in size
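Screening used galactose-induced yeast with toxic alpha-synuclein levels, exposed to compound for 24 hr at 30 deg C. Cell growth, read with BacTiter-Glo luminescence, gave the measured signal.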
TDP-43 yeast inh = rescues yeast growth from TDP-43 toxicity | TDP-43 expressing yeast growth rescue, BacTiter-Glo, 24 h | AID 652104 | Potency, µM (top dose mostly 46.1 µM), inactives show at the highest dose growth rescue (activation), actives largely listed as activators | 410,000 tested, 1.8% active; also: % of control where 0% means no effect; nearly all actives have a fitted effect of over 50% in size
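Growth rescue of TDP-43-toxic yeast measured as ATP luminescence (BacTiter-Glo). Cells grown to mid-log in raffinose, induced in galactose at OD600=0.02, exposed to compound 24 hr at 30 deg C.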
* = called active by the depositor; i = inactive; ? = inconclusive; . = no result given. Calls follow the shape of the dose curve; as a rule, active = well fitted curve in the direction sought with a large enough effect; inconclusive = small, poorly fitted or top-dose-only effect, or another doubt; inactive = no such curve, though single readings can be large; an effect the other way counts as inactive or inconclusive. Potency is read from the fitted curve at half-maximal effect.

SMILES	Abeta yeast res	Glioma ERSR ind	FUS suppressor	aSyn rescue	TDP-43 yeast inh
CCCCCCCCN1C(=O)[C@H](CC(=O)N2CCN(C(=O)OCC)CC2)C[C@@]2(C(=O)OC)CC(C)(C)CC=C12	i	.	?	-49%	-80%
COC(=O)[C@@]12C[C@@H](CC(=O)NCCCN3CCCC3=O)C(=O)N(Cc3ccccc3)C1=CCC(C)(C)C2	i	.	i	3%	?
CCCCCCCCN1C(=O)[C@H](CC(=O)N2CCOCC2)C[C@@]2(C(=O)OCC)CCCC=C12	i	.	11µM*	20%	22%
Cc1ccc(Cl)cc1N(C)C(=O)c1sc2nc3n(c(=O)c2c1C)CCCC3	i	-2%	i	.	20µM*
COCCCNC(=O)C[C@H]1C[C@@]2(C(=O)OC)C(=C[C@H](C3CCCC3)O[C@@H]2C)N(Cc2ccco2)C1=O	.	.	i	.	.
CCOc1ccccc1C(=O)Nc1ccc(C(=O)NCC2COc3ccccc3O2)cc1 (configuration not stated)	.	.	i	.	.
CCCCCCCCN1C(=O)[C@H](CC(=O)N2CCCC2)C[C@@]2(C(=O)OC)CCCCC=C12	?	.	6.3µM*	25%	14%
COC(=O)[C@]12C[C@H](CC(=O)NCc3ccc(OC)c(OC)c3)C(=O)N(CCC3=CCCCC3)C1=C[C@H](C1CCCC1)O[C@@H]2C	.	.	14µM*	.	.
COC(=O)[C@]12C[C@H](CC(=O)NCc3cccc(C(F)(F)F)c3)C(=O)N(Cc3ccco3)C1=C[C@H](C1CCCC1)O[C@@H]2C	.	.	4.5µM*	.	.
CCCCCCCCN1C(=O)[C@H](CC(=O)N2CCSCC2)C[C@@]2(C(=O)OCC)CCCC=C12	i	.	?	-22%	24%
COCc1c(C(=O)N2CCC(N3CCCCC3)CC2)cnn1-c1ncc(C)c(-c2cccs2)n1	.	3%	.	.	.
CCCCNC(=O)C[C@H]1C[C@@]2(C(=O)OC)C(=C[C@H](C3CCCC3)O[C@@H]2C)N(Cc2cccc3ccccc23)C1=O	.	.	13µM*	.	.
COC(=O)[C@]12C[C@H](CC(=O)NCCC(C)C)C(=O)N(Cc3ccco3)C1=C[C@H](C1CCCC1)O[C@@H]2C	.	.	i	.	.
Cc1nc2cc(NC(=O)C3CC34CCN(Cc3ccc(O)c(Cl)c3)CC4)ccc2s1 (configuration not stated)	.	2%	.	.	.
COc1ccccc1-c1cc2c(c(OC)c1)OCCN(CCC(C)c1ccc(C)o1)C2 (configuration not stated)	.	-5%	.	.	.
Cc1ccc2nc(/C=C/c3ccc(N(C)C)cc3)ccc2c1	.	-1%	.	.	.
CCCCCCCCN1C(=O)[C@H](CC(=O)NCC2CCCCC2)C[C@@]2(C(=O)OCC)CCCC=C12	i	.	i	0%	-2%
Cc1ccc(N(C)C(=O)c2sc3nc4n(c(=O)c3c2C)CCCC4)cc1C	i	1%	i	.	16µM*
O=C(NCC1(N2CCOCC2)CCCCC1)c1cnn(-c2nccc(-c3cccs3)n2)c1C1CC1	.	2%	.	.	.
COC(=O)[C@]12C[C@H](CC(=O)NCCc3ccccc3OC)C(=O)N(CCC3=CCCCC3)C1=C[C@H](C1CCCC1)O[C@@H]2C	.	.	i	.	.
CCCCCCCCN1C(=O)[C@H](CC(=O)NCCCN2CCCC2=O)C[C@@]2(C(=O)OC)CC(C)(C)CC=C12	i	.	?	-11%	35µM*
CN(C)c1nc(CN2CCCCC2c2cccnc2)nc2ccccc12 (configuration not stated)	.	-3%	.	.	.
C#CCNC(=O)C[C@@H]1C[C@@]2(C(=O)OCC)CCCC=C2N(CCCCCCCC)C1=O	i	.	10µM*	?	13µM*
COC(=O)[C@]12C[C@H](CC(=O)NCC3CCCCC3)C(=O)N(Cc3cccc4ccccc34)C1=C[C@H](C1CCCC1)O[C@@H]2C	.	.	32µM*	.	.
COC(=O)[C@]12CCCCC=C1N(Cc1ccco1)C(=O)[C@H](CC(=O)N1CCN(C(=O)c3ccco3)CC1)C2	i	.	i	0%	0%
CCCCCCCCN1C(=O)[C@H](CC(=O)N2CCN(C(=O)c3ccco3)CC2)C[C@@]2(C(=O)OC)CCCCC=C12	i	.	?	11%	14µM*
